Data as given in the supplement of paper PMC9694430.

What was measured:
Test in all cases: thermal shift delta Tm vs DMSO control; higher = stronger stabilization (binding)
Conditions in all cases: 12.5 µM; protein concentration 2 µM
LOC_OS01G57100-cb003 = tested on: LOC_OS01G57100-cb003
Procedure, shortened: (§1)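 The melting temperature shift given here is a triplicate mean, measured against protein that received only DMSO. Melting temperatures came from Boltzmann fits of differential scanning fluorimetry data on E. coli-expressed, purified rice kinase domain constructs. Each 19.5 μl well contained 2 μM kinase, 100 mM potassium phosphate pH 7.5, 150 mM NaCl, 10% glycerol, 5 × SYPRO Orange and compound in DMSO. Plates were scanned from 25°C to 95°C at 0.05°C/s.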

LOC_OS01G60330-cb001 = tested on: LOC_OS01G60330-cb001
Procedure, shortened: as §1

LOC_OS01G60700-cb002 = tested on: LOC_OS01G60700-cb002
Procedure, shortened: as §1

LOC_OS01G63280-cb003 = tested on: LOC_OS01G63280-cb003
Procedure, shortened: as §1

LOC_OS01G67340-cb003 = tested on: LOC_OS01G67340-cb003
Procedure, shortened: as §1

LOC_OS01G70970-cb002 = tested on: LOC_OS01G70970-cb002
Procedure, shortened: as §1

LOC_OS02G07810-cb001 = tested on: LOC_OS02G07810-cb001
Procedure, shortened: as §1

LOC_OS02G08530-cb003 = tested on: LOC_OS02G08530-cb003
Procedure, shortened: as §1

LOC_OS02G14120-cb001 = tested on: LOC_OS02G14120-cb001
Procedure, shortened: as §1

LOC_OS02G17970-cb001 = tested on: LOC_OS02G17970-cb001
Procedure, shortened: as §1

LOC_OS02G45750-cb003 = tested on: LOC_OS02G45750-cb003
Procedure, shortened: as §1

LOC_OS02G54510-cb004 = tested on: LOC_OS02G54510-cb004
Procedure, shortened: as §1

LOC_OS03G04050-cb001 = tested on: LOC_OS03G04050-cb001
Procedure, shortened: as §1

LOC_OS03G12390-cb001 = tested on: LOC_OS03G12390-cb001
Procedure, shortened: as §1

LOC_OS03G27990-cb004 = tested on: LOC_OS03G27990-cb004
Procedure, shortened: as §1

LOC_OS03G50450-cb001 = tested on: LOC_OS03G50450-cb001
Procedure, shortened: as §1

LOC_OS03G50810-cb003 = tested on: LOC_OS03G50810-cb003
Procedure, shortened: as §1

LOC_OS04G35114-cb001 = tested on: LOC_OS04G35114-cb001
Procedure, shortened: as §1

LOC_OS04G38480-cb003 = tested on: T1, LOC_OS04G38480-cb003
T1 sequence (whole entry): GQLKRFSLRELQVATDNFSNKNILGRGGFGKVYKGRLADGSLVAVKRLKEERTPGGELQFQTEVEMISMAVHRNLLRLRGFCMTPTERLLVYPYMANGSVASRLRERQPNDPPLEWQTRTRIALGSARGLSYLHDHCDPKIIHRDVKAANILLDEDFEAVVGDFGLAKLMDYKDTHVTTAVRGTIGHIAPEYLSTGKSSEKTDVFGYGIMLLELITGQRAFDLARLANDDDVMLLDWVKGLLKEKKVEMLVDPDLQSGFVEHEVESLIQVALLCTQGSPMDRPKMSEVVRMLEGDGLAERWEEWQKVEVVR
Procedure, shortened: as §1

LOC_OS04G41100-cb001 = tested on: T2, LOC_OS04G41100-cb001
T2 sequence (whole entry): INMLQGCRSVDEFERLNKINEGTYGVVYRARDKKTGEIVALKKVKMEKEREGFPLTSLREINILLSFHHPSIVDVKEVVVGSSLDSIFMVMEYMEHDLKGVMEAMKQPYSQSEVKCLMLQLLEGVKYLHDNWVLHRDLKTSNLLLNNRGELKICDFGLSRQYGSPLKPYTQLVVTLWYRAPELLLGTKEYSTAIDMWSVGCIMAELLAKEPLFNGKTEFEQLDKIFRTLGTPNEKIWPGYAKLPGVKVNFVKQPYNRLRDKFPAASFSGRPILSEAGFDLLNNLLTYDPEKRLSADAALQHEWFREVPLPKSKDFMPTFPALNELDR
Procedure, shortened: as §1

SMILES | thermal shift delta Tm (LOC_OS01G57100-cb003) [°C] | thermal shift delta Tm (LOC_OS01G60330-cb001) [°C] | thermal shift delta Tm (LOC_OS01G60700-cb002) [°C] | thermal shift delta Tm (LOC_OS01G63280-cb003) [°C] | thermal shift delta Tm (LOC_OS01G67340-cb003) [°C] | thermal shift delta Tm (LOC_OS01G70970-cb002) [°C] | thermal shift delta Tm (LOC_OS02G07810-cb001) [°C] | thermal shift delta Tm (LOC_OS02G08530-cb003) [°C] | thermal shift delta Tm (LOC_OS02G14120-cb001) [°C] | thermal shift delta Tm (LOC_OS02G17970-cb001) [°C] | thermal shift delta Tm (LOC_OS02G45750-cb003) [°C] | thermal shift delta Tm (LOC_OS02G54510-cb004) [°C] | thermal shift delta Tm (LOC_OS03G04050-cb001) [°C] | thermal shift delta Tm (LOC_OS03G12390-cb001) [°C] | thermal shift delta Tm (LOC_OS03G27990-cb004) [°C] | thermal shift delta Tm (LOC_OS03G50450-cb001) [°C] | thermal shift delta Tm (LOC_OS03G50810-cb003) [°C] | thermal shift delta Tm (LOC_OS04G35114-cb001) [°C] | thermal shift delta Tm (LOC_OS04G38480-cb003) [°C] | thermal shift delta Tm (LOC_OS04G41100-cb001) [°C]
COc1ccc(F)c(F)c1C(=O)c1cnc(NC2CCN(S(C)(=O)=O)CC2)nc1N | 0.71 | 0.06 | 0.31 | -0.18 | 1.43 | 0.03 | 0.5 | 0.57 | -0.08 | -0.09 | 1.63 | -0.08 | 0.26 | -0.05 | 0.19 | 0.18 | 0.05 | 0.62 | 1.07 | 0.79
CCn1c(-c2nonc2N)nc2cnc(Oc3cccc(NC(=O)c4ccc(OCCN5CCOCC5)cc4)c3)cc21 | 0.1 | 1.01 | 1.61 | 0.37 | 1.07 | 0.14 | 0.95 | 1.19 | -0.13 | 1.79 | -0.36 | 0.27 | 0.38 | 0.99 | 0.4 | -0.03 | 0.42 | 0.1 | 2.03 | 0.94
Nc1ccc(-c2ccc3ncc4ccc(=O)n(-c5cccc(C(F)(F)F)c5)c4c3c2)cn1 [Torin 2] | 0.64 | 1.09 | 1.01 | 0.11 | 0.33 | 0.87 | 0.19 | 1.53 | 1.62 | 1.12 | 2.36 | -0.06 | 0.2 | 0.23 | 0.43 | 0.37 | 0.92 | 2.97 | 0.88 | 0.27
Nc1nc(N)c2nc(-c3cccc(O)c3)c(-c3cccc(O)c3)nc2n1 | 2.01 | 3.89 | 1.27 | 0.44 | -0.24 | 0.19 | 1.52 | 0.91 | 1.95 | 1.03 | 0.83 | 0.31 | 0.2 | 0.79 | 1.44 | 0.33 | 0.34 | 0.99 | 1.12 | 0.63
C#Cc1cccc(Nc2ncnc3cc(OC)c(OCCCCCCC(=O)NO)cc23)c1 | 0.24 | 0.19 | 0.52 | 0.06 | -0.47 | 0.22 | 0.79 | 0.57 | 1.05 | 0.31 | 2.9 | 1.18 | -0.05 | 2.33 | 0.11 | 0.09 | 1.73 | 5.97 | 1.01 | 0.37
